Here are results for 40 compounds from PubChem BioAssay (Tox21).

Results filed as inconclusive are left out. A call without a number means that no potency is given here. Active and inactive are the calls of the source. Calls come from the whole dose curve; as a rule, active = well fitted activation curve with a large enough effect in the repeat runs; inconclusive = weak or mixed curves; inactive = flat fitted curve, though single readings scatter.

A short description of the test: A CellTox Green Cytotoxicity Assay to monitor cytotoxicity in HepG2 cells - 32 hour (AID 1224883). Note: nearly all actives have a fitted effect of over 50% in size. Conditions: CellTox Green fluorescence; series mostly up to 76.8 µM. From the text:
National Center for Advancing Translational Sciences [NCATS]
NIH Chemical Genomics Center [NCGC]
U.S. Environmental Protection Agency [EPA]
National Institutes of Environmental Health Sciences [NIEHS]
National Toxicology Program [NTP]
Cell-based models are critical for drug discovery. Determining the natural cytotoxic effects resulting from test compounds is an essential research activity. A CellTox Green Cytotoxicity Assay to monitor cytotoxicity in real time of continues cell culture during 40 hours of the compound treatment was used to screen Tox21 10K library compounds in HepG2 cells. CellTox Green Cytotoxicity Assay is a nonlytic, homogeneous, biofluorescent method to measure cytotoxicity in cell culture after experimental manipulation. The assay system uses a proprietary asymmetric cyanine dye that is excluded from viable cells but preferentially stains the dead cell's DNA. […] Viable cells produce no appreciable increases in fluorescence. Therefore, the fluorescence signal produced by the binding interaction with dead cell DNA is proportional to cytotoxicity.
The mixture of HepG2 cell suspension and reagents were dispensed at 600cells/6 ul/well in 1536-well tissue culture treated black solid bottom plates using a Multidrop dispenser. After the assay plates were incubated at a 37 C/5% CO2 incubator for 5 hours, 23 nL of compounds dissolved in DMSO, positive and negative controls was transferred to the assay plate by a pintool work station. The plates were incubated at 37 C for 40 hours. The fluorescence intensity were measured at 0h, 8h, 16h, 24h, 32h and 40h time points using ViewLux plate reader during compound treatment.
With `FC(F)(F)c1ccccc1-n1ccnc1`, the Potency result was “inactive”.
With `CN(C)c1ccc(C=O)cc1`, the Potency entry was “inactive”.
Still for that read-out and setting: the value for `CC(C)CC(C)CC(C)CC(C)COC(=O)c1ccccc1C(=O)OCC(C)CC(C)CC(C)CC(C)C` (stereo not given) was “inactive”; that for `C#CC(C)N(C)C(=O)Nc1ccc(Cl)cc1` (stereo not given) was “inactive”.
Still for that read-out and setting: the value for `CC1(CO)CN(c2ccccc2)NC1=O` (stereo not given) was “inactive”.
With `COc1ccc(OC)c(Cl)c1`, the Potency result was “inactive”.
Regarding `CCCC(=O)C(C)=O`, the Potency result was “inactive”.
In the case of `CC1COc2ccccc2N1` (stereo not given), the Potency result is “inactive”.
For `CCCCCCOC(=O)CC`, the Potency result is “inactive”.
For `CC(CN)CC(C)(C)CCN` (stereo not given), the Potency entry was “inactive”.
Still for that read-out and setting: with `CC(C)CC(=O)O` the entry was “inactive”; with `CCCOC(OCCC)OCCC`, “inactive”; with `CN(C)C(=O)CNC(=O)Cc1ccccc1`, “inactive”.
For the compound `CCCCCCCCC1CCC(=O)O1` (stereo not given), the Potency result was “inactive”.
On to `C[Si](C)=O`, for which the cytotoxicity increase was -6.59% [at 6.97 µM] (inactive).
For the compound `N[C@@H](CCC(=O)N[C@@H](CS)C(=O)NCC(=O)O)C(=O)O`, the cytotoxicity increase was -10.1% [at 15.8 µM] (inactive).
For the compound `CC1=CCC(C(C)C)=CC1`, the Potency entry was “inactive”.
With `CCCCCCCCCCCCCC`, the Potency result is “inactive”.
The same measure, in the same setting: the value for `O=C(O)c1cc(Br)c(O)c(Br)c1` was “inactive”; that for `COc1nccnc1NS(=O)(=O)c1ccc(N)cc1` was “inactive”.
Still for that read-out and setting: the value for `CC(S)C(=O)NCC(=O)O` (stereo not given) was “inactive”; that for `COc1ccc2nc(SCc3ncc(C)c(OC)c3C)[nH]c2c1` was “inactive”; that for `CCCCCCCCC(=O)Cl` was “inactive”.
The same measure, in the same setting: with `CC1=C(C(=O)O)N2C(=O)[C@@H](NC(=O)[C@H](N)c3ccc(O)cc3)[C@H]2SC1` the entry was “inactive”.
On to `CC(C)C(=O)OCc1cccc(OC(=O)[C@@H]2N3C(=O)[C@@H](NC(=O)Cc4ccccc4)[C@H]3SC2(C)C)c1`, for which the Potency entry was “inactive”.
On the same count and under the same terms, with `CO[C@@H]1[C@@H](OC(N)=O)[C@@H](O)[C@H](Oc2ccc3c(O)c(NC(=O)c4ccc(O)c(CC=C(C)C)c4)c(=O)oc3c2C)OC1(C)C` the entry was “inactive”.
With `COCCOCCOCCOCCO`, the Potency entry was “inactive”.
The same measure, in the same setting: the value for `CN1C(C)(C)CCCC1(C)C` was “inactive”; that for `NS(=O)(=O)c1cc2c(cc1Cl)CN(C1CCCCC1)C2=O` was “inactive”.
Same read-out and setting: the value for `Cc1ccc2ccc(Cl)cc2n1` was “inactive”; that for `NCCN1CCOCC1` was “inactive”; that for `COc1ccc(C2CNC(=O)C2)cc1OC1CCCC1` (stereo not given) was “inactive”.
As to `Cc1[nH]cnc1-c1ccc(Cl)cc1`, the Potency entry is “inactive”.
Still for that read-out and setting: with `Cc1cc(NC(=O)C2=C(O)c3ccccc3S(=O)(=O)N2C)no1` the entry was “inactive”; with `O=C(NCCN1CCOCC1)c1ccc(Cl)cc1`, “inactive”; with `CC(=O)Nc1ccc(S(=O)(=O)Nc2ccc([N+](=O)[O-])cc2)cc1`, “inactive”.
With `O=C1O[C@@H]2[C@@H](O)[C@H](O)O[C@@H]2[C@H]1O`, the Potency result was “inactive”.
Same read-out and setting: the value for `CC(C)(C)c1n[nH]c(=S)n(N)c1=O` was “inactive”.
Regarding `Nc1cccc(O)c1`, the Potency entry is “inactive”.
Still for that read-out and setting: with `COc1cc(NS(=O)(=O)c2ccc(N)cc2)nc(OC)n1` the entry was “inactive”.
